SMILES strings stand for the structures. In all, about 39,000 compounds went through this assay and about 3,300 (8.5%) were called active. The list comes from a sample in which actives are over-represented; it also holds similar structures and randomly drawn compounds.

The test system of this assay is HepG2. In words: cytotoxicity call (relative viability < 0.9). The settings on record: 10 µM.
On to `CCOC(=O)c1c(CN2CCN(Cc3ccccc3)CC2)n(-c2ccccc2)c2cc(Br)c(OC)cc12`, for which the cytotoxicity call is “inactive”. As for `C[C@@H]1CN([C@H](C)CO)C(=O)Cc2cc(NC(=O)Cc3cn(C)c4ccccc34)ccc2O[C@H]1CN(C)Cc1ccc(Oc2ccccc2)cc1`, the cytotoxicity call is “inactive”. On to `CCCNC(=O)N1C[C@H](O)COC[C@H]2O[C@@H](CC(=O)N3CCN(C)CC3)CC[C@@H]21`, for which the cytotoxicity call was “inactive”. Under `C[C@@H]1CN([C@H](C)CO)C(=O)c2cc(NS(=O)(=O)c3ccc(Cl)cc3)ccc2O[C@@H](C)CCCCO[C@@H]1CN(C)Cc1ccccc1` stands “inactive”; under `Cc1ccc(S(=O)(=O)N(C)C[C@@H]2OCCCC[C@H](C)Oc3ccc(NC(=O)c4ccccc4)cc3C(=O)N([C@H](C)CO)C[C@H]2C)cc1`, “active”. Under `C[C@H](CO)N1C[C@H](C)[C@H](CN(C)C)Oc2cc(C#C[C@@H](C)O)ccc2S1(=O)=O` stands “inactive”; under `O=C(O)C[C@@H]1C=C[C@@H](NC(=O)c2ccncc2)[C@H](CO)O1`, “inactive”. Under `COCC#Cc1ccc2c(c1)O[C@@H](CN(C)S(=O)(=O)c1ccc(F)cc1)[C@H](C)CN([C@@H](C)CO)S2(=O)=O` stands “inactive”; under `O=C(C=Cc1ccc(O)c(O)c1)C=C(O)C=Cc1ccc(O)c(O)c1`, “active”.

On to `Cc1ccc(S(=O)(=O)N(C)C[C@@H]2Oc3ccc(NC(=O)C4CC4)cc3C(=O)N([C@@H](C)CO)C[C@@H]2C)cc1`, for which the cytotoxicity call is “inactive”. The value for `COc1ccc(NC(=O)Nc2cccc3c2O[C@H](CN(C)Cc2ccc(Oc4ccccc4)cc2)[C@H](C)CN([C@H](C)CO)C3=O)cc1` was “inactive”. On to `C[C@@H]1CN([C@@H](C)CO)C(=O)c2cc(NS(=O)(=O)c3ccccc3)ccc2O[C@H]1CN(C)S(C)(=O)=O`, for which the cytotoxicity call was “inactive”. As for `Cc1cc(C(=O)Nc2cccc3c2O[C@@H](CN(C)C(=O)Nc2ccccc2)[C@H](C)CN([C@@H](C)CO)C3=O)n(C)n1`, the cytotoxicity call was “inactive”. Under `CS(=O)(=O)N1CCCn2c(nnc2Cn2cccn2)C1` stands “inactive”. As to `COc1ccc(C(=O)Nc2ccc(CN3C(=O)[C@@]4(O[C@@H](CC(=O)N5Cc6ccccc6C[C@H]5CO)[C@H]([Si](C)(C)c5ccc(OC)cc5)[C@H]4C)c4ccccc43)cc2)cc1`, the cytotoxicity call is “inactive”.

For `CN[C@@H]1[C@@H](C)O[C@@H](O[C@H]2[C@H](C)O[C@@H](O[C@@H]3/C(C)=C/C[C@@H]4C[C@@H](C[C@]5(C=C[C@H](C)[C@@H](C(C)C)O5)O4)OC(=O)[C@@H]4C=C(C)[C@@H](O)[C@H]5OC/C(=C\C=C\[C@@H]3C)[C@]54O)C[C@@H]2OC)C[C@H]1OC`, the cytotoxicity call is “active”.

Regarding `CCCNC(=O)N1C[C@@H](O)COC[C@H]2O[C@H](CC(=O)N3CCOCC3)CC[C@@H]21`, the cytotoxicity call was “inactive”. For the compound `COc1ccc(S(=O)(=O)N(C)C[C@@H]2Oc3ncc(-c4ccncc4)cc3C(=O)N([C@H](C)CO)C[C@H]2C)cc1`, the cytotoxicity call is “inactive”. The value for `COc1ccccc1S(=O)(=O)N(C)C[C@H]1Oc2cc(C#CCC(C)C)ccc2S(=O)(=O)N([C@H](C)CO)C[C@@H]1C` was “inactive”. Under `C[C@@H]1CCCCO[C@@H](CN(C)C(=O)c2ccccc2)[C@@H](C)CN([C@H](C)CO)C(=O)c2cc(NC(=O)Nc3ccc(C(F)(F)F)cc3)ccc2O1` stands “active”; under `C[C@@H]1CN([C@@H](C)CO)S(=O)(=O)c2ccc(-c3cncnc3)cc2O[C@@H]1CN(C)C(=O)NC1CCCC1`, “inactive”; under `COCC#Cc1cnc2c(c1)C(=O)N([C@@H](C)CO)C[C@@H](C)[C@@H](CN(C)C(=O)CCN1CCCCC1)O2`, “inactive”. The value for `COc1ccc(S(=O)(=O)Nc2ccc3c(c2)CC(=O)N([C@H](C)CO)C[C@@H](C)[C@@H](CN(C)Cc2ccc(Oc4ccccc4)cc2)O3)cc1` was “active”; that for `C[C@@H]1CN([C@@H](C)CO)C(=O)c2cc(NS(=O)(=O)c3cccs3)ccc2O[C@H]1CN(C)S(C)(=O)=O` was “inactive”; that for `C[C@@H]1CN([C@@H](C)CO)C(=O)Cc2cc(NC(=O)CCC(F)(F)F)ccc2O[C@@H]1CN(C)Cc1ccc(-c2ccccc2)cc1` was “inactive”.

As for `CN(C)CC(=O)N[C@H]1C=C[C@@H](CC(=O)O)O[C@@H]1CO`, the cytotoxicity call is “inactive”. Turning to `C[C@H]1CN([C@@H](C)CO)C(=O)c2cc(NS(=O)(=O)c3ccc(Cl)cc3)ccc2O[C@H]1CN(C)Cc1ccc(C(F)(F)F)cc1`, the cytotoxicity call is “inactive”. On to `Cc1noc(C)c1NC(=O)N(C)C[C@H]1OCCCC[C@@H](C)Oc2ccc(NC(=O)Cc3ccccc3)cc2C(=O)N([C@@H](C)CO)C[C@@H]1C`, for which the cytotoxicity call was “inactive”. Consider `C[C@@H]1CN([C@@H](C)CO)C(=O)c2cc(NC(=O)Nc3ccc(C(F)(F)F)cc3)ccc2O[C@@H](C)CCCCO[C@@H]1CN(C)C(=O)NC1CCCCC1`, for which the cytotoxicity call was “inactive”.

Turning to `C[C@H](CO)N1C[C@H](C)[C@H](CN(C)C(=O)Nc2ccc(C(F)(F)F)cc2)Oc2ccc(NC(=O)Cc3cn(C)c4ccccc34)cc2C1=O`, the cytotoxicity call was “inactive”. `Cc1ccc(S(=O)(=O)N(C)C[C@@H]2Oc3c(NS(C)(=O)=O)cccc3C(=O)N([C@@H](C)CO)C[C@H]2C)cc1`: the cytotoxicity call is “inactive”. The value for `C[C@H]1CN([C@@H](C)CO)C(=O)c2cc(NC(=O)C3CC3)ccc2O[C@@H]1CN(C)C(=O)NC1CCCCC1` was “inactive”; that for `COc1ccc(S(=O)(=O)Nc2ccc3c(c2)CC(=O)N([C@@H](C)CO)C[C@@H](C)[C@@H](CN(C)Cc2ccc(Oc4ccccc4)cc2)O3)cc1` was “inactive”; that for `Cc1noc(C)c1NC(=O)N(C)C[C@@H]1Oc2ccc(NS(=O)(=O)c3cn(C)cn3)cc2CC(=O)N([C@@H](C)CO)C[C@@H]1C` was “inactive”. The value for `C[C@H](CO)N1C[C@H](C)[C@@H](CN(C)C(=O)Nc2ccc(C(F)(F)F)cc2)Oc2ccc(NC(=O)Nc3ccc(F)cc3)cc2CC1=O` was “active”; that for `COc1ccc(NC(=O)Nc2ccc3c(c2)CC(=O)N([C@@H](C)CO)C[C@@H](C)[C@H](CN(C)Cc2ccc(-c4ccccc4)cc2)O3)cc1` was “active”; that for `CCCCOc1cc(C(=O)OCCN(CC)CC)ccc1N.Cl` was “inactive”. The value for `C[C@@H]1CN([C@H](C)CO)C(=O)CCCn2nncc2CO[C@H]1CN(C)S(=O)(=O)c1ccccc1C#N` was “inactive”.

With `Cc1noc(C)c1S(=O)(=O)Nc1ccc2c(c1)CC(=O)N([C@H](C)CO)C[C@@H](C)[C@H](CN(C)S(=O)(=O)c1ccc(Cl)cc1)O2`, the cytotoxicity call was “inactive”. The value for `O=c1nc(NCc2cccnc2)cn[nH]1` was “inactive”; that for `C[C@@H]1CN([C@H](C)CO)C(=O)c2cc(NC(=O)Nc3ccc(C(F)(F)F)cc3)ccc2O[C@@H](C)CCCCO[C@@H]1CN(C)S(=O)(=O)c1cccs1` was “inactive”. `C[C@@H]1CCCCO[C@@H](CN(C)Cc2ccc(Cl)c(Cl)c2)[C@@H](C)CN([C@@H](C)CO)C(=O)c2cc(NC(=O)CCC(F)(F)F)ccc2O1`: the cytotoxicity call is “active”.

For the origin of these results see the antibiotic and cytotoxicity screens of Wong et al. (2023).
